Measurements: PubChem BioAssay (NCI)
About 83,000 compounds went through this panel and 20% of them were active in at least one assay; those are over-represented in the sample as a whole.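 Single-dose data. Exposure time 48 hours. Values below 10 considered active.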 The source made the active and inactive calls.

Experiments:
Test in all cases: NCI-60 one-dose screen, 48 h (100 = growth as untreated, 0 = no growth, -100 = all killed)
Details in all cases: 10 µM unless noted
T-47D breast = system: T-47D breast
BT-549 breast = system: BT-549 breast
MDA-MB-435 melanoma = system: MDA-MB-435 melanoma
SW-620 colon = system: SW-620 colon
MCF7 breast = system: MCF7 breast
HCT-116 colon = system: HCT-116 colon
HCC-2998 colon = system: HCC-2998 colon
KM12 colon = system: KM12 colon

Measured: growth

Nc1ccccc1NC(=O)c1ccc(CN2CCC/C(=C\c3cccc(Cl)c3)C2=O)cc1
inactive: T-47D breast 32.4% | SW-620 colon 23.9% | HCC-2998 colon 12.4%
active: BT-549 breast -9.32% | MDA-MB-435 melanoma 3.87% | MCF7 breast 8.72% | HCT-116 colon 6.06% | KM12 colon 4.58%

Cc1c(C(=O)NO)sc2ncnc(Nc3ccc(NC(=S)Nc4ccccc4)cc3)c12
inactive: T-47D breast 113% | BT-549 breast 106% | MDA-MB-435 melanoma 101% | SW-620 colon 105% | MCF7 breast 95.3% | HCT-116 colon 105% | HCC-2998 colon 99.9% | KM12 colon 102%

COc1ccc(-c2nc(N/N=C/c3cccc(Br)c3)nc(N3CCOCC3)c2C#N)cc1
inactive: T-47D breast 77% | BT-549 breast 100% | MDA-MB-435 melanoma 87.9% | SW-620 colon 14% | MCF7 breast 59.3% | HCT-116 colon 32.9% | HCC-2998 colon 75.4% | KM12 colon 44.2%

COc1cccc(CCC(=O)c2cc3c(N)c(C(=O)Nc4ccccc4)sc3nc2C)c1
active: MDA-MB-435 melanoma -44.5%
inactive: T-47D breast 38.2% | BT-549 breast 44.8% | SW-620 colon 22.2% | MCF7 breast 10.5% | HCT-116 colon 14.4% | HCC-2998 colon 45.1% | KM12 colon 23%

C=C1C(=O)O[C@H]2[C@H]1CC/C(CNC(=O)/C=C/c1ccccc1F)=C\CC[C@@]1(C)O[C@@H]21
inactive: MDA-MB-435 melanoma 23.1% | HCC-2998 colon 50.4% | KM12 colon 74.2%
active: T-47D breast -0.591% | BT-549 breast -6.02% | SW-620 colon -54.3% | MCF7 breast -12.3% | HCT-116 colon -34.9%

O=C1/C(=C/c2ccc(O)cc2)COc2ccc(-c3ccccc3)cc21
inactive: T-47D breast 30.8% | BT-549 breast 80.9% | MDA-MB-435 melanoma 60.7% | SW-620 colon 76.4% | MCF7 breast 34.2% | HCT-116 colon 32.1% | HCC-2998 colon 82% | KM12 colon 19.4%

O=S(=O)(NCCCNc1nccc(-c2c(-c3cccc(O)c3)nc3occn23)n1)c1ccc(F)cc1
inactive: T-47D breast 56.3% | BT-549 breast 87.4% | MDA-MB-435 melanoma 37.3% | SW-620 colon 103% | MCF7 breast 85.2% | HCT-116 colon 56.2% | HCC-2998 colon 109% | KM12 colon 81.9%

O=C(Cc1ccc(/C=C/C(=O)c2ncc[nH]2)cc1)Nc1ccc(C(F)(F)F)cc1
active: MDA-MB-435 melanoma -1.95% | SW-620 colon -16.1% | HCT-116 colon -58.7% | KM12 colon -41.3%
inactive: T-47D breast 29.2% | BT-549 breast 44% | MCF7 breast 10.3% | HCC-2998 colon 59.3%

Cn1/c(=N/NC(N)=S)ccc2ccccc21
inactive: T-47D breast 52.9% | BT-549 breast 100% | MDA-MB-435 melanoma 99.8% | SW-620 colon 84.5% | MCF7 breast 37.4% | HCC-2998 colon 112% | KM12 colon 103%
active: HCT-116 colon 7.01%

C(=C\c1n(Cc2ccc3ccccc3c2)c(-c2ccccc2)c(-c2ccccc2)[n+]1Cc1ccc2ccccc2c1)/c1ccccc1
active: T-47D breast -74.8% | BT-549 breast -83.2% | MDA-MB-435 melanoma -92% | SW-620 colon -86.9% | MCF7 breast -64.1% | HCT-116 colon -80.9% | HCC-2998 colon -91.4% | KM12 colon -83.5%

COc1ccc(/C=C/C(=O)c2ccc(Nc3ncnc4ccccc34)cc2)cc1OC
inactive: T-47D breast 78.6% | BT-549 breast 56.3% | SW-620 colon 27.5% | MCF7 breast 16.1% | HCC-2998 colon 29.9% | KM12 colon 16.3%
active: MDA-MB-435 melanoma 7.77% | HCT-116 colon 9.59%

O=C(OC(OC(=O)c1cc(Cl)cc(Cl)c1)c1cccc2ccccc12)c1ccccc1 (centres undefined)
inactive: T-47D breast 98.8% | BT-549 breast 113% | MDA-MB-435 melanoma 111% | SW-620 colon 97.1% | MCF7 breast 84.8% | HCT-116 colon 93.1% | HCC-2998 colon 83.4% | KM12 colon 102%

COc1ccccc1-c1c(-c2ccc(Cl)cc2)c2cc3c(cc2[nH]c1=O)OCCO3
inactive: T-47D breast 66% | BT-549 breast 67.7% | MDA-MB-435 melanoma 65.2% | SW-620 colon 93.7% | MCF7 breast 42% | HCT-116 colon 47.7% | HCC-2998 colon 83.7% | KM12 colon 63.8%

CCOC(=O)C1CC(=O)c2cc(OC)c(OC)cc2C1 (centres undefined)
inactive: T-47D breast 115% | BT-549 breast 123% | MDA-MB-435 melanoma 114% | SW-620 colon 111% | MCF7 breast 95.7% | HCT-116 colon 95.5% | HCC-2998 colon 101% | KM12 colon 103%

Clc1nc(Cl)c2ncn(CCOCCn3cnc4c(Cl)nc(Cl)nc43)c2n1
active: T-47D breast -53.9% | BT-549 breast -94.1% | MDA-MB-435 melanoma -90.1% | SW-620 colon -86.9% | MCF7 breast -48.9% | HCT-116 colon -79.7% | HCC-2998 colon -87.5% | KM12 colon -85.9%

COc1ccc(Nn2c(SCC(=O)Nc3nc(-c4ccc(Cl)cc4)cs3)nc(C)c2C)cc1
inactive: T-47D breast 32.9% | BT-549 breast 53.3% | MDA-MB-435 melanoma 50.4% | SW-620 colon 75.2% | MCF7 breast 20.8% | HCT-116 colon 27.8% | HCC-2998 colon 54.2% | KM12 colon 43.1%

CCCC/C(=N\N=C(N)N)c1ccc(F)cc1
active: MDA-MB-435 melanoma -19.8%
inactive: T-47D breast 38.9% | BT-549 breast 21.6% | SW-620 colon 23.8% | MCF7 breast 13.1% | HCT-116 colon 21.1% | HCC-2998 colon 37% | KM12 colon 15.7%

O=C(N/N=C/c1cccc(O)c1)c1ccccc1Nc1cccc(C(F)(F)F)c1
inactive: T-47D breast 52% | BT-549 breast 67.3% | MDA-MB-435 melanoma 88.8% | SW-620 colon 95.1% | MCF7 breast 73.4% | HCT-116 colon 83.4% | HCC-2998 colon 82.7% | KM12 colon 81.5%

O=C(Nc1sc2c(c1C(=O)O)CCCC2)c1cccc(C(F)(F)F)c1
inactive: T-47D breast 73.4% | BT-549 breast 93.1% | MDA-MB-435 melanoma 86.2% | SW-620 colon 90.6% | MCF7 breast 63.5% | HCT-116 colon 80.2% | HCC-2998 colon 101% | KM12 colon 89.9%

S=c1[nH]cccc1-c1nnc2n1Nc1nc3ccc(Cl)cc3cc1CS2
inactive: T-47D breast 89.5% | BT-549 breast 96.3% | MDA-MB-435 melanoma 103% | SW-620 colon 98.8% | MCF7 breast 86.5% | HCT-116 colon 86.6% | HCC-2998 colon 106% | KM12 colon 104%

COc1cc(C(=O)/C=C/c2c(C)n([O-])c3ccc(Cl)cc3[n+]2=O)cc(OC)c1OC
inactive: T-47D breast 29.8% | BT-549 breast 64.7% | MDA-MB-435 melanoma 49.4% | SW-620 colon 24.2% | MCF7 breast 30.4% | HCT-116 colon 15.4% | HCC-2998 colon 100% | KM12 colon 73.1%

COc1cc(-c2nc3sccn3c2-c2ccnc(NCCNS(=O)(=O)c3ccc(F)cc3)n2)ccc1F
inactive: BT-549 breast 10.5% | SW-620 colon 26.9% | HCC-2998 colon 43.5%
active: T-47D breast -3.67% | MDA-MB-435 melanoma 2.5% | MCF7 breast 5.83% | HCT-116 colon 6.58% | KM12 colon 9.07%

CN1CCN(c2c(F)cc(NC3=C(Cl)C(=O)c4ncccc4C3=O)cc2F)CC1
inactive: T-47D breast 16.1% | BT-549 breast 106% | MDA-MB-435 melanoma 21% | HCC-2998 colon 108% | KM12 colon 105%
active: SW-620 colon -68.4% | HCT-116 colon -11.3%

CC1(C)CN(c2cnc(C(=O)Nc3cc(F)cc4cccnc34)cn2)CCN1
inactive: T-47D breast 44.3% | BT-549 breast 90.2% | MDA-MB-435 melanoma 85.9% | SW-620 colon 35.1% | HCT-116 colon 11.4% | HCC-2998 colon 92.2% | KM12 colon 91.7%
active: MCF7 breast 9.21%

Clc1ccc(N2N=C(c3cccc(Nc4ccncc4)c3)CC2c2ccc(Br)cc2)cc1 (centres undefined)
inactive: T-47D breast 48.7% | BT-549 breast 116% | HCT-116 colon 105%
active: MDA-MB-435 melanoma -83.1% | SW-620 colon -68.1% | MCF7 breast -51.5% | HCC-2998 colon -67.7% | KM12 colon -51%

COc1ccc2c(c1)c(CC(=O)NCCOCCOCC(=O)Nc1ccc(OC)c(C(N)=O)c1O)c(C)n2C(=O)c1ccc(Cl)cc1
inactive: T-47D breast 81.3% | BT-549 breast 81.1% | MDA-MB-435 melanoma 104% | SW-620 colon 99.4% | MCF7 breast 94.6% | HCT-116 colon 93.9% | HCC-2998 colon 93.5% | KM12 colon 99.4%

COc1ccc(CNC(=O)COc2ccc(/C=N/Nc3nc4ccccc4s3)cc2)cc1
inactive: T-47D breast 14.7% | BT-549 breast 12.9% | SW-620 colon 38.6% | MCF7 breast 42.1% | HCT-116 colon 10.6% | HCC-2998 colon 53.5%
active: MDA-MB-435 melanoma 7.82% | KM12 colon 1.51%

COc1ccc(CC(C)=C(c2ccc(OCCN(C)C)cc2)c2ccc(OCCN(C)C)cc2)cc1
inactive: T-47D breast 84.5% | BT-549 breast 78.3% | MDA-MB-435 melanoma 61.9% | SW-620 colon 48.1% | HCT-116 colon 22% | HCC-2998 colon 89% | KM12 colon 75.5%

O=C(/C=C/c1ccc[nH]1)c1ccc(-n2ccc(C(F)(F)F)n2)cc1
inactive: T-47D breast 94.7% | MDA-MB-435 melanoma 99.5% | SW-620 colon 102% | HCT-116 colon 87.3% | HCC-2998 colon 54.7%
active: BT-549 breast -45.3% | KM12 colon 1.59%
